Compound activity as filed in PubChem.
Rows were chosen to be rich in hits. Some 21% of all compounds tested hit in one or more screens of this group.
Shiga toxin inh: inhibitors of Shiga toxin in Vero cells; 290,000 tested, 9.2% active; inhibition, % at 38.7 µM; Vero cells, Shiga toxin protein synthesis inhibition reporter; in the data active means inhibition mostly above about 28%, no sharp cut-off; inactive means mostly below about 43%; further: 0% is about no effect
Pf growth 48h: P. falciparum growth inhibition at 48 hours (one generation); P. falciparum luciferase growth in erythrocytes, 48 h; Potency, µM (highest dose often 28.7 µM), without a hit: at the highest dose activity change, negative = inhibition, most hits filed as inhibitors; 310,000 tested, 5.9% active; AID 504832; further: potency means the concentration at half of the fitted maximal effect; on the % scale 0 is the no-effect control and ±100 the full control effect
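Luminescence readout; reporter = integrated firefly luciferase in P. falciparum. RBC culture at 2% hematocrit, 0.1% parasitemia final, 37 C/5% CO2; decreased signal taken as growth inhibition.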
NS1 inh: blocks influenza NS1 protein function; 270,000 tested, 0.4% active; Potency, µM (highest dose often 46.1 µM), for inactives: top-dose activity, positive = more growth; AID 2326; calls by dose curve; further: potency means the concentration at half of the fitted maximal effect; actives are rising curves; nearly all actives have a fitted effect of over 50% in size
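Compounds were scored for reversing the slow growth caused by influenza A NS1 in S. cerevisiae, measured by optical density at 600 nm. Assay medium contained 2% galactose at pH 6.0; NS1-free yeast of the same strain were the positive control.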
Pf growth 96h: inhibits malaria parasite growth, 96 h; P. falciparum luciferase reporter growth, 96 h; Potency, µM (top dose mostly 28.7 µM), for the others: at the top dose activity change, negative = inhibition, usual class: inhibitors; 320,000 tested, 6.9% active; further: potency means the concentration at half of the fitted maximal effect; on the % scale 0 is the no-effect control and ±100 the full control effect
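P. falciparum expressing integrated firefly luciferase grown in erythrocytes (2% hematocrit, 0.05% parasitemia final) with compounds for 96 hours at 37 C, 5% CO2. Growth inhibition read as loss of luminescence after adding luciferase detection reagent.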
CHX counter: counter-screen hit for Shiga toxin inhibitors, cycloheximide; max response, %; AID 2314; 300,000 tested, 12% active; cell reporter, cycloheximide protein synthesis inhibition counterscreen; in the data active means max response mostly above about 13%, no sharp cut-off; inactive means mostly below about 14%; further: read at 38.3 µM for the half of the compounds with a filed dose; 0% is about no effect
An asterisk follows results filed as active; ? = inconclusive; nt = not tested or not shown; [ ] = remark or other dose. Unless noted, the call rests on the fitted dose curve; in most records, active means well fitted inhibition curve with a large enough effect; inconclusive means small, poorly fitted or top-dose-only effect, or another doubt; inactive means no such curve, though single readings can be large or run the other way.

SMILES	Shiga toxin inh	Pf growth 48h	NS1 inh	Pf growth 96h	CHX counter
O=C(Nc1ccccc1)Nc1ccc2snnc2c1	58*	?	-48%	3.3µM*	41*
CCOC(=O)N1CCN(S(=O)(=O)c2ccc(F)cc2)CC1	19	27%	-5%	-7%	1
CC(C)(C)OC(=O)CNC(=O)c1[nH]cnc1C(=O)Nc1ccc(CNC(=O)OC(C)(C)C)cc1	10	13µM*	-31%	13µM*	5
COCCOC(=O)C1=C(C)NC(=O)N(C(C)=O)C1c1ccc(Cl)cc1 (stereo not drawn)	20	?	-10%	2.3µM*	-3
Cc1cc(C)c2cc3c(N)c(C(=O)N4CCc5ccccc5C4)sc3nc2c1	6	?	10%	?	-1
O=C(Cc1cccc(F)c1)Nc1ccc2c(c1)CCC2	76*	35%	-22%	104%	18*
COc1cc(/C=C/CN2CCN(Cc3ccc(C)o3)C(CCO)C2)ccc1O (stereo not drawn)	14	8%	0%	0%	4
NCCCC(N)CC(=O)NC1CNC(=O)C(C2CC(O)N=C(N)N2)NC(=O)/C(=C/NC(N)=O)NC(=O)C(CO)NC(=O)C(CO)NC1=O (stereo not drawn)	nt	3%	nt	7%	nt
O=C(N/N=C/c1cccnc1)c1cc(O)c(O)c(O)c1	2	0%	7%	19%	-1
O=C(NCC1CCCO1)Nc1ccc(Cl)cc1 (stereo not drawn)	74*	62%	9%	nt	44*
CCOc1ccc(NC(=O)CSc2ccc3nnc(-c4ccccn4)n3n2)cc1	-9	?	10%	?	-2
O=C(CCC1CCCC1)Nc1cccc(Cc2ccncc2)c1	-4	-30%	-4%	7%	3
Cc1ccc2sc(NC(=O)CN3C(=O)CCC3=O)nc2c1C	3	-18%	-1%	21%	4
CCn1c(C)nc2cc(C(=O)N/N=C/c3cccc(O)c3O)ccc21	67*	10µM*	-6%	?	31*
CCOP(=O)(OCC)/C(C#N)=C/c1c[nH]c2ccccc12	7	?	4%	?	-2
Cc1ccc(CNC(=O)C2CCCCC2C(=O)O)cc1 (stereo not drawn)	-3	-11%	3%	171%	-2
O=C(NCCNCCO)C1(C(F)(F)F)C/C(=C\CCO)CCCO1 (stereo not drawn)	-2	nt	nt	nt	14
Cc1cc(C(=O)c2ccccc2)c(NC(=O)CN2CCOCC2)s1	-7	12%	-2%	30%	-1
Cc1ccc(OCc2cc(C(=O)NC3CCCCC3)no2)cn1	-6	17%	-13%	13µM*	8
COc1cccc(CNc2nc3ccccc3n2CCN2CCCCC2)c1	-18	?	0%	nt	0
CC(C)Oc1ccc(Cc2cnc(N)nc2N)cc1	25	nt	10%	6.6µM*	5
CCCCCCCC1c2c(c(C)c(C)oc2=O)Oc2c(C)c(C)oc(=O)c21	nt	-2%	nt	?	nt
CCN(CC)C(=O)Cn1c(=O)n(CCC(=O)Nc2ccc(F)cc2)c(=O)c2sccc21	18	-12%	6%	-11%	-3
Cc1cc(C(=O)COC(=O)c2ccc(NC(=O)CC#N)cc2)c(C)n1C1CC1	nt	44%	nt	93%	nt
COc1ccc(NS(=O)(=O)c2cc(NC(=O)C3CC3)ccc2N2CCCCC2)cc1	2	-27%	nt	10µM*	-3
SMILES	Shiga toxin inh	Pf growth 48h	NS1 inh	Pf growth 96h	CHX counter
COc1ccc(-c2[nH]ncc2/C=N\NC(=O)c2cccs2)cc1OC	87*	2%	-24%	17%	36*
OC(CNCc1cccc(Cl)c1)c1ccccc1 (stereo not drawn)	-5	2.1µM*	0%	8%	5
O=c1c([N+](=O)[O-])c(N2CCCC2)c2ccccc2n1-c1ccccc1	-7	-4%	9%	?	-2
O=C(C[n+]1ccc(/C=N/O)cc1)NC1CCCCC1	28	10µM*	nt	-38%	-5
Cc1cc(C)c2c(c1)/C(=N\N=c1\sc3ccccc3n1C)C(=O)N2	28	?	-2%	?	-1
CN(C)C(=S)Nc1nc2ccccc2s1	104*	-25%	-62%	-34%[1.15 µM]	38*
Clc1ccc(NCc2cccnc2)cc1	-8	nt	5%	2%	3
Cc1[nH]c2ccccc2c1C(=O)CNc1nccs1	38	-27%	5%	?	8
O=C(Nc1ccc(-n2cccc2)cc1)C1CC1	17	12µM*	nt	-23%	23*
COCCNC(=O)C(NC(=O)C1CCCCC1)C12CC3CC(CC(C3)C1)C2 (stereo not drawn)	-19	?	-3%	1.5µM*	-6
Nc1ccc(-c2nc3ccccc3o2)cc1	91*	42%	8%	-5%	57*
COc1ccccc1C(=O)NCC(=O)Nc1ccc2c(c1)OCO2	nt	8%	nt	7%	nt
COC(=O)c1[nH]c2ccc(Cl)cc2c1NC(=O)Oc1ccccc1	56*	133%	-54%	275%	40*
O=C(CN(Cc1ccc(F)cc1)S(=O)(=O)c1ccccc1)N1CCCCC1	-2	?	-10%	4.1µM*	-4
O=C(CSc1nc(NS(=O)(=O)c2ccccc2)cc(=O)[nH]1)Nc1ccc(F)cc1	-6	-20%	-19%	1.9µM*	-2
COc1ccc(N(CC(=O)Nc2ccccc2C(N)=O)S(=O)(=O)c2ccc(C)c([N+](=O)[O-])c2)cc1	45	?	2%	0%	23*
COc1ccc(N(CC(=O)Nc2ccccc2C(=O)N2CCCC2)S(=O)(=O)c2ccccc2)cc1	-17	?	11%	17%	2
O=C1CCCc2nc(N3CCc4ccccc43)ncc21	94*	148%	-12%	nt	38*
CCN(CC)CCC(=O)Nc1cccc2c1C(=O)c1ccccc1C2=O	6	-86%	-3%	10µM*	2
Cc1occc1C(=O)N/N=C/c1cnn(C)c1C	62*	99%	20%	10%	33*
CC(C)CC1Nc2ncnc(N3CCN(c4ccccc4)CC3)c2N(Cc2ccc(Cl)cc2)C1=O (stereo not drawn)	nt	9.3µM*	nt	9.3µM*	nt
CCc1cc(C(=O)OC)c(NC(=O)CN2CCN(C(=O)C3CCCO3)CC2)s1 (stereo not drawn)	-8	?	-19%	0.66µM*	-4
Cc1cccc(Nc2nc(C)cc(C)n2)c1	24*	?	9%	?	15*
CCOC(=O)c1c(C)[nH]c(C)c1C(=O)CSc1nc2ccccc2c(=O)n1-c1ccc(CC)cc1	-2	?	4%	9.3µM*	7
